Experiment [1] in a line: qHTS assay to identify aromatase inhibitors - cell viability counter screen (AID 743084).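 Note: cells stimulated with testosterone during compound exposure; nearly all actives have a fitted effect of over 55% in size.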 Note: potency is the fitted concentration of half-maximal effect. For orientation: In qHTS, concentration-response curves come from the screen itself.
In experiment [2] the target is Aryl hydrocarbon receptor (Homo sapiens) (UniProt P35869). As to the kind of experiment: qHTS assay to identify small molecule that activate the aryl hydrocarbon receptor (AhR) signaling pathway (AID 743085).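 For activation: HG2L7.5c1 human HepG2 liver cells with stably integrated DRE-driven firefly reporter; series mostly up to about 70 µM.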 Note: nearly all actives have a fitted effect of over 15% in size. Note: potency is the fitted concentration of half-maximal effect. The essentials:
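Reporter assay in engineered HepG2 line HG2L7.5c1, whose plasmid carries twenty dioxin responsive elements upstream of firefly luciferase. Treatment lasted 24 h at 37C; ONE-Glo luminescence gauged induction.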

Experiment [3] in a line: qHTS assay to identify small molecule that activate the aryl hydrocarbon receptor (AhR) signaling pathway - cell viability counter screen (AID 743086). Note: nearly all actives have a fitted effect of over 45% in size. Note: potency is the fitted concentration of half-maximal effect. The method in brief: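 HepG2-AhR-luc (HG2L7.5c1) cells, 4000/well, treated 24 h at 37 C with compound; viability measured as CellTiter-Fluor fluorescence after 30 min in the same wells as the luciferase read.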
Experiment [4] addresses Peroxisome proliferator-activated receptor gamma (Homo sapiens) (UniProt P37231). Put plainly: qHTS assay to identify small molecule agonists of the peroxisome proliferator-activated receptor gamma (PPARg) signaling pathway (AID 743094; active = well fitted activation curve with a large enough effect in the signal ratio in the repeat runs, not every such curve was filed as active; the % refers to the signal ratio). The method in brief:
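Stably transfected HEK293H cells (GeneBLAzer PPARg UAS-bla) were incubated with test substances for 17 h at 37C after a 5 h pre-incubation; beta-lactamase activity was then detected by FRET substrate fluorescence.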

The nature of experiment [5]: qHTS assay to identify small molecule phospholipidosis (PLD) inducers (AID 1259344; active = well fitted curve in the direction sought with a large enough effect; an effect the other way counts as inactive or inconclusive). The essentials:
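Quantitative HTS in HepG2: compound plus LipidTOX Red dye for 24 h, paraformaldehyde fixation with Hoechst 33342, widefield high-content imaging; amiodarone as positive and DMSO as negative control.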

Experiment [6] addresses Nuclear receptor subfamily 1 group I member 2 (Rattus norvegicus) (UniProt Q9R1A7). Put plainly: Rat pregnane X receptor (rPXR) activation by small molecules, qHTS assay (AID 1346983). Note: nearly all actives have a fitted effect of over 20% in size. The following applies: rPXR luciferase reporter cells, One-Glo luminescence, 24 h; max activation: active compounds read high. The essentials: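 Cell-based rPXR activation assay: rPXR cells, 2,000 per well, rested 5hr at 37 C, then exposed to compounds in DMSO for 24 hr at 37 C. Luciferase activity read by One-Glo luminescence after 30 min at room temperature.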

The target in experiment [7] is Nuclear receptor subfamily 1 group I member 2 (Homo sapiens) (UniProt O75469). As to the kind of experiment: CYP3A4 induction through human pregnane X receptor (PXR) by small molecules, qHTS assay (AID 1346984). Note: nearly all actives have a fitted effect of over 40% in size. The method in brief: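 DPX-2 reporter cells; 24h cpd, 37C; Luciferin-IPA 3uM final x3h; One-Glo 30 min RT; lumi read.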
Experiment [8] shares this target. As to the kind of experiment: Human pregnane X receptor (PXR) activation by small molecules, qHTS assay (AID 1346985). Note: nearly all actives have a fitted effect of over 40% in size. The method in brief:
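DPX-2 cells (HepG2 co-transfected with a PXR response element and a CYP3A4-promoter luciferase construct) were seeded at 2,000 per well, rested 5 hr at 37C, then exposed to DMSO-dissolved compounds for 24 hr. Activation was read as luciferase luminescence.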

The structures appear in SMILES notation. Inconclusive results are not listed. Unmarked numbers belong to inactive results. Calls of active or inactive are those of the source. Unless noted, calls come from the whole dose curve; as a rule, active = well fitted curve in the direction sought with a large enough effect in the repeat runs; inconclusive = weak or mixed curves; inactive = no such curve, though single readings can be large; an effect the other way counts as inactive or inconclusive.
% is set by controls: 0 for no effect and ±100 for the full control effect.

Chain of Nuclear receptor subfamily 1 group I member 2 (Rattus norvegicus) (Q9R1A7 whole entry, looked up): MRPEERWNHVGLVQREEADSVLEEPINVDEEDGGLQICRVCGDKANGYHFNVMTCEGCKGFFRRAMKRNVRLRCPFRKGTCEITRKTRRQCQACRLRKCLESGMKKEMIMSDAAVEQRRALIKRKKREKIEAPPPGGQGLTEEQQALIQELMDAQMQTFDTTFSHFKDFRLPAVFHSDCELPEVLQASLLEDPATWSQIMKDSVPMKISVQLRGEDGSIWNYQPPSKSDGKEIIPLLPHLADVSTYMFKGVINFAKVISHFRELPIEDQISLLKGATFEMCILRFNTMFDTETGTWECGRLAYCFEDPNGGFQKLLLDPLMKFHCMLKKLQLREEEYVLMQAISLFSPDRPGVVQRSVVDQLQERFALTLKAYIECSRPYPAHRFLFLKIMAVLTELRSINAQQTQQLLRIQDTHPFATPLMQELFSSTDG
Chain of Peroxisome proliferator-activated receptor gamma (Homo sapiens) (P37231 whole entry, looked up): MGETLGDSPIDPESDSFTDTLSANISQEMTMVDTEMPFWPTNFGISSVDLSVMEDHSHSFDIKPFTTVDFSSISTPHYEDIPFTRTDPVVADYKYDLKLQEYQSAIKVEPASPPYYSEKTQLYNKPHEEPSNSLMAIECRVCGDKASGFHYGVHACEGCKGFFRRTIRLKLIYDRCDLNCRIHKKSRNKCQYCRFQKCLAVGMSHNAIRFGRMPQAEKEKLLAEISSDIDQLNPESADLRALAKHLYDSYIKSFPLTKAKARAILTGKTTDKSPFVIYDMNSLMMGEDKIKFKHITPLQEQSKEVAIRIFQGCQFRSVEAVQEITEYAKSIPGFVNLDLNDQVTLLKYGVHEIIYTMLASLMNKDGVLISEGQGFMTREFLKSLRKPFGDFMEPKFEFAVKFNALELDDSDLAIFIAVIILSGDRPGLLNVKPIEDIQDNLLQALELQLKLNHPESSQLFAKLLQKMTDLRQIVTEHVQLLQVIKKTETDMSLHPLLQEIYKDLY
Chain of Aryl hydrocarbon receptor (Homo sapiens) (P35869 whole entry, looked up): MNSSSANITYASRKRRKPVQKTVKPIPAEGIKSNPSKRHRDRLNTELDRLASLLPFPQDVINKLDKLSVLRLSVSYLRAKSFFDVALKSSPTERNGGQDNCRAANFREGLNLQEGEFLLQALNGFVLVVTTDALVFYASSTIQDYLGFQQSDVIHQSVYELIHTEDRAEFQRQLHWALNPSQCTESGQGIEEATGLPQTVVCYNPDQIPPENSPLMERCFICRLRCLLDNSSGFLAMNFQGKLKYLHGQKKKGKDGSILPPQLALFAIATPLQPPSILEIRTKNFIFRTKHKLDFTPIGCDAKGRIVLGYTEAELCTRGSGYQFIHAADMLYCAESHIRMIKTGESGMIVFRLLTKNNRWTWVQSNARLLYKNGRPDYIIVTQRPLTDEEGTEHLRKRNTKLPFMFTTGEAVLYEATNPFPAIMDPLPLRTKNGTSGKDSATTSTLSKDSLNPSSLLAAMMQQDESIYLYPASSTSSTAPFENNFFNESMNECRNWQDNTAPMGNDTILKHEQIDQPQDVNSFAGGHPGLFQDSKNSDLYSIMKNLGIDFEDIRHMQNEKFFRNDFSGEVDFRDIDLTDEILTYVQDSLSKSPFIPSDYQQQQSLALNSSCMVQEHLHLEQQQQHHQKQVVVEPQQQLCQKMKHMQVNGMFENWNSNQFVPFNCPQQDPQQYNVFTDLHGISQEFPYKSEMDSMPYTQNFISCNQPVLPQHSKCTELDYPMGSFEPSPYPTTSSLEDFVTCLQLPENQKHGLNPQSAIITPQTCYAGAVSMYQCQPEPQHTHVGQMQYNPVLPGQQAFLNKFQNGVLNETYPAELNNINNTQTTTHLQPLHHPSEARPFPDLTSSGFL

Take `Cc1cccc(Nc2ncccc2C(=O)O)c1C`: the Potency result in experiment [1], in experiment [3], in experiment [4], in experiment [5], in experiment [7] and in experiment [8] was “inactive” each time. For the same compound, the Potency in experiment [2] is 29.8 µM (active). Moreover, the max activation in experiment [6] was -0.253%.
In the case of `CC(C)CCC[C@@H](C)[C@H]1CC(=O)C2=C3CC[C@H]4C[C@@H](O)CC[C@]4(C)[C@H]3CC[C@@]21C`, the Potency entry in experiment [1], in experiment [2], in experiment [3], in experiment [4], in experiment [5] and in experiment [7] was “inactive” each time. In addition, the Potency entry in experiment [8] was “inactive”. Besides, the max activation in experiment [6] is -2.36%.
`COc1cc(C)c(/C=C/C(C)=C/C=C/C(C)=C/C(=O)O)c(C)c1C`: the Potency entry in experiment [1], in experiment [2], in experiment [3], in experiment [5], in experiment [7] and in experiment [8] was “inactive” each time. In addition, the max activation in experiment [6] is -4.44%.
Regarding `CS(=O)(=O)OCC(O)C(O)COS(C)(=O)=O` (stereo not drawn), the Potency entry in experiment [1], in experiment [2], in experiment [3], in experiment [4], in experiment [5] and in experiment [7] was “inactive” in each case. The Potency entry in experiment [8] was “inactive”. Also, in experiment [6], the max activation is -4.2%.
Take `COc1ccc(C[C@H](N)C(=O)N[C@H]2[C@@H](O)[C@H](n3cnc4c(N(C)C)ncnc43)O[C@@H]2CO)cc1`: the Potency in experiment [1] was 9.44 µM (active); in experiment [3], 3.76 µM (active). Further, the Potency result in experiment [2], in experiment [5], in experiment [7] and in experiment [8] was “inactive” each time. Also, the max activation in experiment [6] was -3.7%.
For `Nc1nc2[nH]cc(CCc3ccc(C(=O)N[C@@H](CCC(=O)O)C(=O)O)cc3)c2c(=O)[nH]1`, the Potency entry in experiment [1], in experiment [2], in experiment [3], in experiment [4], in experiment [5] and in experiment [7] was “inactive” throughout. The Potency result in experiment [8] was “inactive”. Further, the max activation in experiment [6] was -1.09%.
Regarding `CCCCC(=O)N(Cc1ccc(-c2ccccc2-c2nn[nH]n2)cc1)[C@@H](C(=O)O)C(C)C`, the Potency entry in experiment [1], in experiment [2], in experiment [3], in experiment [4], in experiment [5] and in experiment [7] was “inactive” each time. Moreover, the Potency entry in experiment [8] is “inactive”. Moreover, in experiment [6], the max activation is -1.58%.
For `CCCCCCCCCCCCCCCC(=O)OCC(COC(=O)CCCCCCCCCCCCCCC)OC(=O)CCCCCCCCCCCCCCC`, the Potency entry in experiment [1], in experiment [2], in experiment [3], in experiment [4], in experiment [5] and in experiment [7] was “inactive” in each case. Further, the Potency entry in experiment [8] was “inactive”. The max activation in experiment [6] is -0.974%.
In the case of `CC(C)=CCC/C(C)=C/C=C/C(C)=C/C=C/C(C)=C/C=C/C=C(C)/C=C/C=C(C)/C=C/C=C(\C)CCC=C(C)C`, the Potency entry in experiment [1], in experiment [2], in experiment [3], in experiment [5], in experiment [7] and in experiment [8] was “inactive” throughout. In experiment [6], the max activation is 2.83%.
Consider `CC1=C(/C=C/C(C)=C/C=C/C(C)=C/C(=O)Oc2c(C)c(C)c3c(c2C)CC[C@@](C)(CCC[C@H](C)CCC[C@H](C)CCCC(C)C)O3)C(C)(C)CCC1`, for which the Potency result in experiment [1], in experiment [2], in experiment [3], in experiment [4], in experiment [5] and in experiment [7] was “inactive” in each case. Moreover, in experiment [8], the Potency entry was “inactive”. Moreover, the max activation in experiment [6] was -1.27%.
`CCCCCCCCCCCC(=O)N(CCO)CCO`: the Potency result in experiment [1], in experiment [2], in experiment [3], in experiment [5], in experiment [7] and in experiment [8] was “inactive” each time. The max activation in experiment [6] is -2.62%.
With `CC[C@H]1NC(=O)[C@@H](NC(=O)c2ncccc2O)[C@@H](C)OC(=O)[C@H](c2ccccc2)NC(=O)[C@@H]2CC(=O)CCN2C(=O)[C@H](Cc2ccccc2)N(C)C(=O)[C@@H]2CCCN2C1=O`, the Potency entry in experiment [1], in experiment [2], in experiment [3], in experiment [4], in experiment [5] and in experiment [7] was “inactive” throughout. In addition, the Potency entry in experiment [8] was “inactive”. Moreover, in experiment [6], the max activation was 9.01%.
As for `Cc1nc(NS(=O)(=O)c2ccc(N)cc2)nc(C)c1Br`, the Potency entry in experiment [1], in experiment [2], in experiment [3], in experiment [4], in experiment [5] and in experiment [7] was “inactive” in each case. Besides, the Potency entry in experiment [8] was “inactive”. For the same compound, the max activation in experiment [6] is -1.45%.
For `C=CCSSSCC=C`, the Potency entry in experiment [1], in experiment [2], in experiment [3], in experiment [4], in experiment [5] and in experiment [7] was “inactive” in each case. Also, the Potency result in experiment [8] is “inactive”. The max activation in experiment [6] is 0.11%.
Consider `C[C@]12CC[C@@H]3c4ccc(O)cc4CC[C@H]3[C@@H]1CC[C@@H]2OP(=O)(O)O`, for which the Potency result in experiment [1], in experiment [2], in experiment [3], in experiment [4], in experiment [5] and in experiment [7] was “inactive” throughout. For the same compound, the Potency result in experiment [8] is “inactive”. The max activation in experiment [6] was 0.522%.
In the case of `NCCCC[C@H](N)C(=O)O`, the Potency result in experiment [1], in experiment [2], in experiment [3], in experiment [4], in experiment [5] and in experiment [7] was “inactive” each time. Moreover, the Potency entry in experiment [8] is “inactive”. Also, the max activation in experiment [6] was -0.992%.
Take `C[C@]12CC[C@@H]3c4ccc(OC(=O)c5ccccc5)cc4CC[C@H]3[C@@H]1CC[C@@H]2O`: the Potency entry in experiment [1], in experiment [2], in experiment [3], in experiment [4], in experiment [5] and in experiment [7] was “inactive” in each case. Besides, the Potency result in experiment [8] was “inactive”. The max activation in experiment [6] was -1.5%.
With `CC1(C)S[C@@H]2[C@H](NC(=O)C(C(=O)O)c3ccsc3)C(=O)N2[C@H]1C(=O)O` (stereo partly drawn), the Potency entry in experiment [1], in experiment [2], in experiment [3], in experiment [4], in experiment [5] and in experiment [7] was “inactive” in each case. In addition, the Potency result in experiment [8] was “inactive”. In addition, the max activation in experiment [6] is -6.29%.
With `Cc1ccccc1OCC(O)CNCCOc1ccc(C(N)=O)cc1` (stereo not drawn), the Potency result in experiment [1], in experiment [2], in experiment [3], in experiment [4], in experiment [5] and in experiment [7] was “inactive” in each case. Further, in experiment [8], the Potency result was “inactive”. Further, the max activation in experiment [6] was -2.29%.

The values are drawn from PubChem BioAssay (Tox21).
